Measured values reported in paper PMC4336329 (PLoS ONE, 2015).
Screen size: about 310,000 compounds; about 14,000 (4.5%) showed an effect of 50% or more. Effects have a minus sign here. For the sample, strong results were picked, then their nearest neighbours and some compounds at random.

What follows are molecules tested against human ether-à-go-go-related gene (hERG) potassium channel (human, UniProt Q12809) (assay: primary screen, population patch clamp on CHO cells stably expressing hERG; higher = less effect of the substance).
Description: Briefly, Chinese hamster ovary (CHO) cells stably expressing the hERG channel were dislodged from tissue culture flasks and dispensed into PPC plates. […] During the recording, background leak currents were estimated by a 100 ms step to -80 mV from an initial holding potential of -70 mV and subtracted from the subsequent current measurement. The campaign was conducted in two phases using slight differences in recording protocol. In the first phase, the initial voltage pulse used a 100 ms step to -30 mV from a holding potential of -70 mV, a 2 s conditioning step to +25 mV, and a 2 s test step to -30 mV. During the second phase of the screen, the potential during the conditioning step was raised to +45 mV. In both phases of the campaign, a secondary voltage pulse was applied using the same parameters as the second phase initial pulse. The initial and secondary pulses were applied in the absence of compound, and upon application of 1 μM and 10 μM test concentrations. […]
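Further: peak tail current of the secondary pulse compared with the same well before compound.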

Sequence of human ether-à-go-go-related gene (hERG) potassium channel (Q12809 whole entry, looked up): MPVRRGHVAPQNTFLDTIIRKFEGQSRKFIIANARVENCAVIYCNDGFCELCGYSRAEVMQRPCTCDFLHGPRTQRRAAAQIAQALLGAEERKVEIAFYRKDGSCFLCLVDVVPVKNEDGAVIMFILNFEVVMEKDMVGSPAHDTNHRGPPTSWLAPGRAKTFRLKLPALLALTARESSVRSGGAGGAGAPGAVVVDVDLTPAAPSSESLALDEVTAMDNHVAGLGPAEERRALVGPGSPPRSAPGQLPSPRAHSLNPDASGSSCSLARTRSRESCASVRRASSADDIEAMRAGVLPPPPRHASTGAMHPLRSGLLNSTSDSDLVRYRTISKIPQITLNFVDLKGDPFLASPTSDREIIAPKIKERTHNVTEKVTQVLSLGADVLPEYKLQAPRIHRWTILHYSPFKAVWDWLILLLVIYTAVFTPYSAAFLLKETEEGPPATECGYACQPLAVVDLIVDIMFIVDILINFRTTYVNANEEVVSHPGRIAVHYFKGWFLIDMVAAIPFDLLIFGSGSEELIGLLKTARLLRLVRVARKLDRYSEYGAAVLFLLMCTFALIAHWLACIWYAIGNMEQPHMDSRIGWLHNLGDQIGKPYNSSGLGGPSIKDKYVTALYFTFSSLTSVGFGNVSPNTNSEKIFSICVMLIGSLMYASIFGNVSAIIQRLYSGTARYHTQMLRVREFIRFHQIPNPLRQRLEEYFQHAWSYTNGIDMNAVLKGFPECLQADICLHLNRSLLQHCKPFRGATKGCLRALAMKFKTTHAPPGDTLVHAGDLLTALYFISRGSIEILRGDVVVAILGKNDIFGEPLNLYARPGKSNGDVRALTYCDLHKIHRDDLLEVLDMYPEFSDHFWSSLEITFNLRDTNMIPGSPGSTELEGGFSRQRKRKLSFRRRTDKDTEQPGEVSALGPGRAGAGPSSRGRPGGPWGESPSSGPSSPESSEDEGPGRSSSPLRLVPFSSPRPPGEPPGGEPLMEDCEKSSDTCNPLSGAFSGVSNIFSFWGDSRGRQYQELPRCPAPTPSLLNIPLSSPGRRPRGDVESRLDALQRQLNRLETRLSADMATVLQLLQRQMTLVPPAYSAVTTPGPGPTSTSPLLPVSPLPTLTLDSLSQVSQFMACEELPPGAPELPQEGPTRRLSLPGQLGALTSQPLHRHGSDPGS

| Structure (SMILES) | hERG current change (%, negative = inhibition) at 10uM [%] |
| --- | --- |
| COc1cc(OC)cc(-c2nc(-c3ccccc3)no2)c1 | 5.45 |
| CCOC(=O)c1ccc(NS(=O)(=O)c2c(C)[nH]c(C)c2C(=O)N2CCCCC2)cc1 | 7.73 |
| N#C/C(=N\Nc1ccc([N+](=O)[O-])cc1)C(N)=S | 13.4 |
| CC1CCN(CCCOc2ccc(Cl)cc2Br)CC1 | -76.3 |
| CCCN(CCC)Cc1c(C(=O)N/N=C/c2ccc(Br)cc2)nnn1-c1nonc1N | -15.3 |
| Cc1ccc2c(c1)c(/C=C/c1cc[n+](C)cc1)c(C)n2C.[I-] | -10.9 |
| CC1CN(Cc2ccccc2)c2nc3c(c(=O)n(CC(=O)O)c(=O)n3C)n2C1 (stereo not drawn) | 18.8 |
| Cc1cccc(-c2nc(CN3CCCC(C(=O)NC4CCC(C)CC4)C3)c(C)o2)c1 (stereo not drawn) | -68.4 |
| NC(=O)c1nnn(-c2nonc2N)c1-c1ccc([N+](=O)[O-])cc1 | 24.7 |
| Cc1ccc(CCCNC(=O)C2CCC(=O)N(Cc3cccc(F)c3)C2)cc1 (stereo not drawn) | -53.4 |
| Cc1ccc(NC(=O)c2cccc3c2-c2ccccc2C3=O)cc1C | -9.58 |
| CC(=O)N1N=C(c2cccs2)CC1c1cccc([N+](=O)[O-])c1 (stereo not drawn) | -51.6 |
| COCCNC(=O)c1cccc(OC2CCN(Cc3ccc(OC(F)F)cc3)CC2)c1 | -73.5 |
| CCC1(c2ccccc2)NC(=O)N(CC(=O)Nc2cc(Cl)ccc2N2CCN(C)CC2)C1=O (stereo not drawn) | -60.8 |
| O=C(Nc1ccnn1C1CCN(CC(O)CO)CC1)C1CCCC1 (stereo not drawn) | 11.4 |
| CCOCCCNC(=O)c1ccc(OC)c(OC2CCN(C(C)C)CC2)c1 | 10.7 |
| COC(=O)C1C(=O)C2=C(CC1C)Nc1ccccc1NC2c1ccc(C)s1 (stereo not drawn) | 12.8 |
| COc1ccc2c3n(nc2c1)CCN=C3c1ccc(C)cc1 | -14.3 |
| CN1CCN(C(CNC(=O)C(=O)Nc2ccc3c(c2)OCCO3)c2ccc(F)cc2)CC1 (stereo not drawn) | -46.2 |
| Cc1ccc(NC(=O)c2ccc(OC(F)F)cc2)cc1S(=O)(=O)N(C)C | -10.4 |
| CCCOc1ccc(-c2nc(N3CCN(C)CC3)c3ccccc3n2)cc1 | -21.6 |
| CN1CCN(c2ccc(S(=O)(=O)N3CCCCC3)cc2[N+](=O)[O-])CC1 | -48 |
| Cc1cccc(N2C(=O)CC(N(O)c3ccccc3)C2=O)c1 (stereo not drawn) | 9.2 |

| Structure (SMILES) | hERG current change (%, negative = inhibition) at 10uM [%] |
| --- | --- |
| CC(C#N)(NC(=O)CN1CCN(S(=O)(=O)c2ccccc2Cl)CC1)C1CC1 (stereo not drawn) | 5.18 |
| O=S(=O)(NCC(c1ccccc1)N1CCC(O)CC1)c1ccc(Cl)cc1 (stereo not drawn) | -19.6 |
| COc1ccc(N2CCN(C(=O)C3(C)CC3(Cl)Cl)CC2)cc1 (stereo not drawn) | 2.66 |
| CC(C)(C)NC(=O)N1CCCN(c2ccc(C(F)(F)F)cn2)CC1 | -0.47 |
| CC(C)c1cc(NCC2CCCO2)n2c(nc3ccccc32)c1C#N (stereo not drawn) | -41 |
| Cc1nn(C)cc1CN1CCCC(C(=O)c2ccc(-c3ccccc3)c(F)c2)C1 (stereo not drawn) | -15.3 |
| Cc1c(CC(=O)N2C[C@H]3C[C@@H](C2)c2cccc(=O)n2C3)c(=O)oc2c(C)c(O)ccc12 | 4.94 |
| Cc1ccc(C(=O)NCC(=O)OCC(=O)c2c(N)n(C)c(=O)n(C)c2=O)s1 | 9.14 |
| CCN1CCN(CCCN(Cc2ccco2)C(=S)Nc2ccc(Cl)cc2)CC1 | -64.2 |
| O=C(Nc1cc(Cl)cc(Cl)c1)C(NCCCO)c1ccccc1 (stereo not drawn) | 3.1 |
| CCOc1ccccc1CNS(=O)(=O)c1cc(-c2cc(C)no2)ccc1C | -19 |
| COc1cccc(CN2CCN(C(c3ccccc3)c3ccccc3)CC2)c1O.O=C(O)C(=O)O | -64.5 |
| Clc1ccccc1-c1nnc2sc(-c3ccco3)nn12 | -21.8 |
| O=C(O)C1=CC[C@@H](c2ccc(Cl)cc2)N(S(=O)(=O)c2ccc(Cl)cc2)[C@H]1c1cccc(Cl)c1 | 25.9 |
| N#Cc1c(N)nc2c(c1N)CC(COc1ccccc1)O2 (stereo not drawn) | -6.98 |
| Cc1cc(NC(=O)c2ccc(Cl)cc2)ccc1NC(=O)c1ccccc1Cl | 9.97 |
| COc1ccc(C[C@H]2CN3C(=NC[C@H]3C)N2CCNC(=O)c2ccc(C)c(Br)c2)cc1 | -72 |
| CC(=O)c1ccc(S(=O)(=O)N(C)C(C)CCc2ccco2)cc1 (stereo not drawn) | -6.81 |
| O=C(CSc1nnc(SCc2ccccc2)s1)N/N=C/c1ccc(Cl)cc1Cl | -5.88 |
| CCOC(=O)c1c(NC(=O)CN(C)C)sc(C(=O)N(CC)CC)c1C.O=C(O)C(=O)O | -17.6 |
| CCN(Cc1ccccc1OC)CC1CCCN(CCc2cccc(OC)c2)C1 (stereo not drawn) | -43.6 |
| O=C(CCn1c(=O)c2ccccc2n(Cc2cccnc2)c1=O)NCc1ccc2c(c1)OCO2 | -5.1 |
